Screens as filed in PubChem BioAssay.
Rows were chosen to be rich in hits. Some 19% of all compounds tested hit in one or more screens of this group.
IL1B secr inh: blocks inflammasome-driven IL-1 beta release. AID 743279. actives 4.7% (n = 360,000). THP-1 LPS/ATP IL-1B secretion, AlphaLISA, 16 h; active compounds read low. activity change, % at 57.5 µM; in the data active = activity change below about -50%; inconclusive = mostly about -30% to -49%
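Secreted IL-1B measured by AlphaLISA bead assay after 16 h compound exposure of THP-1 cells; compounds (final up to 57.5 uM) added 1 h before LPS (250 ng/mL) and ATP (1.25 mM) stimulation; lower signal means less secretion.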
TDP1 cell noCPT: qHTS for Inhibitors of human tyrosyl-DNA phosphodiesterase 1 (TDP1): qHTS in cells in absence of CPT; DT40 Tdp1-/- hTDP1 cells, no CPT, ATP luminescence, 48 h; Potency, µM (series often up to 46.2 µM), actives largely listed as inhibitors; actives 15% (n = 420,000); AID 686978, 2013; also: nearly all actives have a fitted effect of over 55% in size
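Cells were dispensed at 400 per well, compounds added by pin tool, plates incubated ≥48 hr at 37 °C, then CellTiter-Glo added for 30 min at room temperature before luminescence reading. Line: DT40 Tdp1-/- complemented with hTDP1; camptothecin omitted.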
ELG1 repair inh: blocks ELG1-dependent DNA repair in HEK293T cells. actives 2.3% (n = 330,000). Potency, µM (top dose mostly 46.1 µM), usual class: inhibitors. HEK293T ELG1-luciferase reporter, luminescence, 16 h; DNA damage induced by 5-fluorouridine; also: nearly all actives have a fitted effect of over 55% in size
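Quantitative HTS, concentration-response format. 2,000 cells/well co-treated with 5-fluorouridine and compound, 16 hr in 5% CO2 at 37 °C; ONE-Glo luminescence read after 30 min.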
TDP1 cell CPT: growth inhibition of DT40 Tdp1-/-;hTDP1 cells with camptothecin (screen for TDP1 inhibitors) | Potency, µM (series often up to 46.2 µM), actives largely listed as inhibitors | chicken DT40 Tdp1-/-;hTDP1 cells + 20 nM CPT, ATP luminescence, 48 h | actives 12% (n = 420,000); also: nearly all actives have a fitted effect of over 55% in size
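Chicken DT40 Tdp1-/- cells complemented with human TDP1, 400 cells/well, exposed to compounds plus 20 nM camptothecin for at least 48 h at 37 C; viability read as ATP content by CellTiter-Glo luminescence.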
HT1080NT lethal: kills 2HG-producing HT-1080-NT fibrosarcoma cells | AID 686970 | actives 1.6% (n = 360,000) | Potency, µM (doses to about 46.1 µM), hits mostly cytotoxic | HT-1080-NT fibrosarcoma viability, CellTiter-Glo ATP luminescence, 48 h;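 also: NT is the 2HG producing partner of a matched IDH1 knockdown line; nearly all actives have a fitted effect of over 55% in size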
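Fibrosarcoma NT cells, 750 per well in 5% FBS RPMI, were exposed to compound for 48 hours. Viability: CellTiter-Glo luminescence.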
HT1080 IDH1KD tx: kills HT-1080 cells with IDH1 knockdown; HT-1080 IDH1 knockdown viability, ATP luminescence, 48 h; Potency, µM (doses to about 46.1 µM), hits mostly cytotoxic; actives 2% (n = 360,000); AID 686971
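% activity derives from luminescence (CellTiter-Glo), normalised to DMSO and no-cell wells. HT-1080-IDH1KD cells, 750/well, had 48 h compound exposure at 37 °C.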
Large screens that a line does not name were inactive. Unless noted, calls follow the shape of the dose curve; as a rule, active = well fitted curve in the direction sought with a large enough effect; inconclusive = small, poorly fitted or top-dose-only effect, or another doubt; inactive = no such curve, though single readings can be large; an effect the other way counts as inactive or inconclusive.

CCOc1ccc(CC(=O)N/N=C/c2sccc2C)cc1	none
Oc1ccc(C2N=C(c3ccccc3)NC(c3ccccc3)=N2)cc1	none
COc1ccc(NC(=O)C2Cc3c(-c4cccc(F)c4)ccnc3O2)cc1 (centres undefined)	TDP1 cell noCPT inconclusive, TDP1 cell CPT 21µM, HT1080 IDH1KD tx inconclusive (no result: ELG1 repair inh)
CCc1ccccc1NC(=O)C1=CN2CCS(=O)(=O)N=C2C=C1	none
CCCCOc1ccc(C(=O)NCC2(N3CCN(C)CC3)CCCCC2)cc1	TDP1 cell noCPT 18.4µM, TDP1 cell CPT inconclusive (no result: IL1B secr inh, ELG1 repair inh, HT1080NT lethal, HT1080 IDH1KD tx)
COc1ccc(/C=C2\SC(=S)N(CC(=O)N3CCN(C)CC3)C2=O)cc1	TDP1 cell noCPT 21µM, TDP1 cell CPT inconclusive
CC(C)CC1NC(=O)c2cc3ccccc3cc2-n2c1nc1ccc(F)cc1c2=O (centres undefined)	TDP1 cell noCPT 23µM, TDP1 cell CPT 23µM (no result: ELG1 repair inh)
CC(Oc1ccc2c3c(c(=O)oc2c1)CCC3)C(=O)NCCCn1ccnc1 (centres undefined)	none
CC(C)C(NC(=O)c1ccc(C(C)(C)C)cc1)C(=O)NCCc1ccccn1 (centres undefined)	TDP1 cell noCPT 20.6µM, TDP1 cell CPT inconclusive
CCOC(=O)N1CCC(NC(=O)CN(c2ccc(C(C)C)cc2)S(=O)(=O)c2c(C)nn(C)c2C)CC1	TDP1 cell CPT inconclusive
COc1ccc(NC(=O)C2Cc3c(-c4cccc(C(N)=O)c4)ccnc3O2)cn1 (centres undefined)	TDP1 cell noCPT 12µM, TDP1 cell CPT 10µM, HT1080NT lethal inconclusive, HT1080 IDH1KD tx 21µM (no result: ELG1 repair inh)
C=C1CCC2C(C)(CO)C(O)CCC2(C)C1C/C=C1\C(=O)OCC1O (centres undefined)	TDP1 cell noCPT 5.01µM, TDP1 cell CPT 3.98µM (no result: IL1B secr inh, ELG1 repair inh)
O=C1N/C(=N\N=C\c2cccs2)SC1Cc1ccc(Cl)cc1 (centres undefined)	TDP1 cell noCPT inconclusive, TDP1 cell CPT inconclusive, HT1080NT lethal 18µM, HT1080 IDH1KD tx 23µM
Cc1cc(=O)n(CC(=O)NCCN2CCOCC2)c2c1c(C)nn2-c1ccccc1	HT1080NT lethal inconclusive
CCc1cccc2c(C(=O)COC(=O)/C=C/c3ccc(O)c(OC)c3)c[nH]c12	IL1B secr inh inconclusive, TDP1 cell noCPT 18µM, ELG1 repair inh 21µM, TDP1 cell CPT inconclusive, HT1080 IDH1KD tx inconclusive
Oc1cc(O)c2c(c1)O[C@H](c1ccc(O)c(O)c1)[C@@H](O)C2	none
CC1(C(=O)NS(=O)(=O)c2ccccc2)CCN1C(=O)c1ccc(C2CCCCC2)cc1 (centres undefined)	none (no result: ELG1 repair inh)
COc1ccc(NC(=O)Cn2ncc3c(C)n(Cc4cccc(Cl)c4)c(C)c3c2=O)cc1	none (no result: IL1B secr inh, ELG1 repair inh, HT1080NT lethal, HT1080 IDH1KD tx)
COc1cccc(Cn2c(=O)c(C)nc3cnc(Nc4cccc(OC)c4)nc32)c1	none (no result: IL1B secr inh, ELG1 repair inh, HT1080NT lethal, HT1080 IDH1KD tx)
COCc1c(C(=O)N2CCN(C3CCCC3)CC2)cnn1-c1nccc(-c2cc(C)sc2C)n1	none (no result: IL1B secr inh, ELG1 repair inh, HT1080NT lethal, HT1080 IDH1KD tx)
CCOC(=O)CSc1ccc2nnc(CCNS(=O)(=O)c3ccccc3)n2n1	none
Cc1ccc(C(=O)Nc2ccc(NC(=O)c3ccco3)c(C)c2)cc1	IL1B secr inh -59, ELG1 repair inh inconclusive
CCN1CCN(Cc2c3ccccc3cc3ccccc23)CC1	IL1B secr inh -86, TDP1 cell noCPT inconclusive, TDP1 cell CPT inconclusive
O=C(Nc1ncc(Cc2ccccc2)s1)C1CCCO1 (centres undefined)	ELG1 repair inh inconclusive
CCOC(=O)c1ccc(N=c2sc(C(=O)OC)cc(=O)n2Cc2ccco2)cc1	TDP1 cell noCPT 21µM, ELG1 repair inh inconclusive, TDP1 cell CPT 13µM, HT1080NT lethal inconclusive, HT1080 IDH1KD tx inconclusive
CC(=O)C1=C(c2ccc(Br)cc2)C(=O)c2ccccc2C1=O	IL1B secr inh -96.6, TDP1 cell noCPT 1.46µM, ELG1 repair inh 3.66µM, TDP1 cell CPT 1.3µM, HT1080NT lethal 13µM, HT1080 IDH1KD tx 13µM
